This is an account of results in the supplement of paper PMC5641865, “A screen for kinase inhibitors identifies antimicrobial imidazopyridine aminofurazans as specific inhibitors of the Listeria monocytogenes PASTA kinase PrkA” (The Journal of Biological Chemistry, 2017).

± gives the standard deviation of the averaged measurements.
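Further: End-point A600 read in BHI broth at 37 °C with 2% DMSO, inhibition computed as (1 − OD with compound plus ceftriaxone ÷ OD with ceftriaxone only) × 100.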

The assay concerns Listeria monocytogenes 10403S. As to the kind of experiment: growth inhibition relative to ceftriaxone-alone control; higher = stronger potentiation of ceftriaxone growth inhibition. The settings on record: 10 µM; ceftriaxone 1 ug/ml; 12 h.
On to `CCS(=O)(=O)N1CC(CC#N)(n2cc(-c3ncnc4[nH]ccc34)cn2)C1`, for which the growth inhibition stood at 20.4 ± 0.71%.
As for `CNC(=O)c1ccc(-c2cnc3ncc(Cc4ccc5ncccc5c4)n3n2)cc1F`, the figure is 16.9 ± 8.9%; as for `OCCCNc1nccc(-c2c(-c3ccc(F)cc3)nn3cc(C(F)(F)F)ccc23)n1`, 15.6 ± 7.1%; as for `CC(=O)NCC(=O)N1[C@@H]2CC[C@H]1c1ccc(Nc3ncc(C(F)(F)F)c(NC4CCC4)n3)cc12`, 52 ± 46%.
Regarding `Fc1ccc(-c2ncn(C3CCNCC3)c2-c2ccnc(Oc3ccc(Oc4ccccc4)cc3)n2)cc1`, the growth inhibition was found to be 12.2 ± 24%.
For `c1ccc2c(-c3cnn4cc(-c5ccc(N6CCNCC6)cc5)cnc34)ccnc2c1`, the growth inhibition was found to be 24.6 ± 12%.
As for `O=C(Nc1n[nH]c2nc(-c3ccc(O)cc3)c(Br)cc12)C1CC1`, the figure is -9.15 ± 4.2%; as for `Cc1[nH]nc2ccc(-c3cncc(OC[C@@H](N)Cc4ccccc4)c3)cc12`, 76.8 ± 16%.
As for `CN1CCC(n2cnc(-c3ccc(F)cc3)c2-c2ccnc(NCCO)n2)CC1`, the growth inhibition was -2.88 ± 2.5%.
With `CS(=O)(=O)Nc1cccc(-c2ccc3c(NC(=O)C4CC4)n[nH]c3c2)c1`, the growth inhibition is -6.98 ± 15%.
As for `Nc1nccc(C#Cc2cncnc2Nc2ccc(OCc3cccc(F)c3)c(Cl)c2)n1`, the figure is 8.9975 ± 0.0066%; as for `COC(=O)Nc1nc2ccc(Oc3ccc(NC(=O)Nc4cccc(Cl)c4)cc3)cc2[nH]1`, -4.18 ± 4.6%; as for `NC(=O)c1cc(-c2ccc(F)cc2)cc(-c2ccncc2)c1N`, -1.35 ± 1.1%.
`Cc1ccc(NC(=O)c2cccc(N(C)C)c2)cc1NC(=O)c1ccc(O)cc1`: the growth inhibition was determined as 29.5 ± 12%.
`c1ccc(Oc2ccc(Nc3ncc(-c4ccccc4)o3)cc2)cc1`: the growth inhibition is -0.487 ± 1.7%.
As for `CS(=O)(=O)CCNCc1ccc(-c2ccc3ncnc(Nc4ccc(OCc5cccc(C(F)(F)F)c5)cc4)c3c2)o1`, the figure is -9.85 ± 16%.
